Most compounds without a hit are left out; they make up all but 7.3% or so of the library.
ELG1 genotoxic: qHTS screen for small molecules that induce genotoxicity in human embryonic kidney (HEK293T) cells expressing luciferase-tagged ELG1 | HEK293T ELG1-luciferase reporter, luminescence, 16 h | Potency, µM (doses to about 46 µM), inactives show at the highest dose activity change, positive = activation, hits mostly activators | 330,000 tested, 1.3% active; further: % of control where 0% means no effect; nearly all actives have a fitted effect of over 60% in size
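HEK293T cells expressing luciferase-tagged ELG1 were exposed to compound or DMSO vehicle for 16 hr at 37 °C and 5% CO2. Luciferase activity was then measured with ONE-Glo after 30 min at room temperature.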
Rab9 promoter act: qHTS Assay for Rab9 Promoter Activators | Huh7 Rab9 promoter-luciferase reporter, luminescence, 24 h | Potency, µM (doses to about 9.22 µM), inactives show at the highest dose activation, negative = inhibition, hits mostly activators | 320,000 tested, 2.8% active | AID 485297, 2010; further: % of control where 0% means no effect; nearly all actives have a fitted effect of over 60% in size
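Huh7 cells stably carrying a Rab9 promoter-luciferase reporter, 1500 cells per well in OP-MEM I with 10% FBS, treated with compound 24 hours at 37C. Luciferase activity read by luminescence after 10 minutes with Amplite reagent.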
FLuc modulator: qHTS profiling assay for firefly luciferase inhibitor/activator using purifed enzyme and Km concentrations of substrates (counterscreen for miR-21 project); Luciferin 4-monooxygenase (Photinus pyralis), P08659; purified FLuc, Km substrates, luminescence inhibition; Potency, µM (top dose mostly 57.5 µM), inactives show at the top dose activity change, negative = inhibition, most hits filed as inhibitors; 360,000 tested, 6.9% active;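 further: plate controls were vehicle for no effect and reference inhibitor for full effect; nearly all actives have a fitted effect of over 55% in size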
Target sequence (P08659 whole entry, looked up): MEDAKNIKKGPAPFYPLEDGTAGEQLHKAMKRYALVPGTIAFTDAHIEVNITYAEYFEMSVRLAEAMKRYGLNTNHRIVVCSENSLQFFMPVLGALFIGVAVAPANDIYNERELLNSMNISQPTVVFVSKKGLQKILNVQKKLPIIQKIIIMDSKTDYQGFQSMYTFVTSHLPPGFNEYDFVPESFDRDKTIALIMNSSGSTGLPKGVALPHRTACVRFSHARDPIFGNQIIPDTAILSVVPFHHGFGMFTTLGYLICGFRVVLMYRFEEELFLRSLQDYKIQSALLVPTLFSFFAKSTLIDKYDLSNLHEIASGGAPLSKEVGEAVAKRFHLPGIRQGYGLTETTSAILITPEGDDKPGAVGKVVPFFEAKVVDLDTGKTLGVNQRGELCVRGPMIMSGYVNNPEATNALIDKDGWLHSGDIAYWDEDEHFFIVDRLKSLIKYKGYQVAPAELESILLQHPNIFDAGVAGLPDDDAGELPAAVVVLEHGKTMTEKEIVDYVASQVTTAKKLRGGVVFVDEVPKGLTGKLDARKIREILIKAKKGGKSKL
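Purified P. pyralis luciferase, 10 nM final, with Km-level 10 uM D-luciferin and 10 uM ATP in 50 mM Tris acetate pH 7.5, 10 mM Mg acetate, 0.01% Tween-20, 0.05% BSA; 6-point qHTS titration about 60 µM downward; luminescence read.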
KinaseGlo FLuc: Counterscreen for Luciferase (Kinase-Glo TM) Inhibition. Kinase-Glo luciferase, ATP luminescence, 8 min. Potency, µM (titrated, usually from 38.3 µM), inactives show at the top dose activity change, negative = inhibition, most hits filed as inhibitors. 200,000 tested, 0.28% active. AID 1379, 2008; further: on the % scale 0 is the no-effect control and ±100 the full control effect; nearly all actives have a fitted effect of over 60% in size
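Substrate mix (final 50 mM imidazole pH 7.2, 50 mM KCl, 7 mM MgCl2, 10 uM ATP, 0.01% Tween 20, 0.05% BSA) plus pin-tool compound, then Kinase-Glo detection mix; 8 min ambient, luminescence read.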
NPC1 prom act: qHTS Assay for NPC1 Promoter Activators; Huh7 NPC1 promoter luciferase reporter, 24 h; Potency, µM (titrated, usually from 9.22 µM), for inactives: at the top dose activation, most hits filed as activators; 320,000 tested, 2.4% active; further: % of control where 0% means no effect; nearly all actives have a fitted effect of over 60% in size
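Luminescence read-out of NPC1 promoter-driven luciferase in stably transfected Huh7 cells; compounds delivered in DMSO and left 24 h at 37C, 5% CO2, qHTS titration format.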
SMN2 splice up: qHTS Assay for Enhancers of SMN2 Splice Variant Expression | HEK293 SMN2-luciferase splicing reporter, luminescence, 30-36 h | Potency, µM (highest dose often 46.1 µM), without a hit: at the highest dose activity change, positive = activation, usual class: activators | 210,000 tested, 2.8% active | AID 1458, 2008; further: % of control where 0% means no effect; nearly all actives have a fitted effect of over 55% in size
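HEK293 cells carry an SMN2 minigene-luciferase reporter in which exon 7 inclusion puts luciferase in frame. Cells were seeded at 2000 cells/well, attached for 10-12 hours, then exposed to compounds for 30-36 hours at 37C before ONE-Glo luminescence.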
Numbers without * were called inactive; ? = inconclusive; . = not tested or not shown; [ ] = another dose, or the depositor's remark. The call rests on the fitted dose curve; in most records, active means well fitted curve in the direction sought with a large enough effect; inconclusive means small, poorly fitted or top-dose-only effect, or another doubt; inactive means no such curve, though single readings can be large; an effect the other way counts as inactive or inconclusive. Potency means the concentration at half of the fitted maximal effect.

SMILES	ELG1 genotoxic	Rab9 promoter act	FLuc modulator	KinaseGlo FLuc	NPC1 prom act	SMN2 splice up
CCOc1ccc(CCNC(=O)CCc2c(C)nc3c(c(C)nn3-c3ccccc3)c2C)cc1OCC	.	.	2.7%	.	.	-10.1%
Cc1ccccc1C(=O)N/N=C/c1ccncc1	6.9%	10.7%	?	-12.1%	12.8%	-0.9%
Cc1c(C)c2ccc(OCC(=O)Nc3ccccn3)c(C)c2oc1=O	?	-20.3%	0.0338µM*	.	-34.3%	.
CC(=O)Nc1ccc(CNc2ncnc3ccc(-c4c(C)noc4C)cc23)cc1	4.11µM*	-2.4%	-13.5%	.	-10.9%	.
Cc1ccccc1-c1noc(-c2cc3ccccc3oc2=O)n1	.	.	1.9µM*	.	.	.
O=C1/C(=C/c2ccccn2)SC(=S)N1NS(=O)(=O)c1ccccc1	-2.2%	-1.5%	?	1.0%	6.9%	-39.1%
COc1cn(CC(=O)Nc2ccccc2)c(CN2CCCCC2)cc1=O	.	.	0.3%	.	.	.
O=C(Nc1ccc(N2CCOCC2)cc1)c1cccnc1	14.1%	16.0%	?	-11.0%	21.7%	?
O=C(CCCOc1ccc(Cl)cc1)N1CCOCC1	?	-5.3%[1.84 µM]	-17.8%	0.2%	-1.2%	17.7%
O=C(c1ccc(CSc2nc3ccncc3n2Cc2cccc(F)c2)cc1)N1CCCCC1	.	.	?	.	.	-14.5%
C[C@@H](Oc1ccc(Oc2cnc3ccc(Cl)cc3n2)cc1)C(=O)O	.	.	.	2.4%	.	-39.4%
COc1ccccc1CN(Cc1ccco1)c1cnc(S(C)(=O)=O)nc1C(=O)Nc1cc(C)ccc1C	.	.	0.3%	.	.	.
COc1ccccc1CNC(=O)CCc1c(C)nn(-c2ccc(N3CCCCC3)nn2)c1C	.	.	-17.2%	.	.	.
CCC(Oc1ccccc1)C(=O)Nc1nc2ccccc2[nH]1 (stereo not given)	25.6%	15.3%	?	-2.2%	17.5%	8.2%
Oc1ccc(/C=N/N2CCCCC2)c(O)c1O	-5.6%	0.0%	?	.	-3.3%	.
CCOC(=O)CSc1nc2ccc(NC(=O)COc3ccc(F)cc3)cc2s1	.	.	-1.8%	.	.	.
CSc1nc(-c2ccccc2)c(C#N)c(=O)[nH]1	-1.6%	-2.8%	-0.7%	.	0.2%	.
COc1ccc(-c2c(C(F)(F)F)[nH]n3c(=O)cc(-c4ccccc4)nc23)cc1	-8.4%	1.5%	19µM*	.	-2.1%	.
COc1cc2c(cc1NC(=O)COC(=O)Cn1cnc3ccccc31)oc1ccccc12	23.1µM*	?	19µM*	0.6%	28.2%	23.6%
Cc1cc2c(s1)c1cnn(-c3ccccc3)c(=O)c1n2C	-1.3%	?	6.75µM*	.	14.6%	.
O=C(O)c1ccc(-c2nc(-c3ccccc3)cs2)cc1	7.0%	1µM*	6.01µM*	-7.3%	1.41µM*	10µM*
CCc1ccc(OC(=O)c2cncc(Br)c2)cc1	1.2%	-6.6%[1.84 µM]	6.01µM*	.	0.5%	.
Cc1cc(N2CCCC2)ccc1/C=C1/C(=O)N(C)C(=S)N1C	-0.1%	-16.6%	-14.6%	-2.2%	-16.9%	-14.6%
C=C(C)Cn1c(SCC(=O)Nc2ccccc2C)nc2sc3c(c2c1=O)CCCC3	.	.	-12.9%	.	.	-9.4%
O=C(NC(C(=O)N/N=C/c1c2ccccc2cc2ccccc12)c1n[nH]c(=O)c2ccccc12)c1ccccc1 (stereo not given)	-2.6%	8.3%	1.4%	.	-0.3%	.
CC(C)c1ccc(/C=C/C(=O)O)cc1	0.8%	-6.0%	19µM*	.	0.0%	.
COc1ccc(-n2nc(C(=O)NCCCN3CCOCC3)c3ccccc3c2=O)c(OC)c1	4.7%	2.6%	1.8%	.	-11.9%	.
COc1ccccc1C(=O)Nc1nc2cc3c(cc2s1)OCCO3	2.06µM*	0.708µM*	0.675µM*	.	?	.
CCC(=O)N1CCN(c2ccc(NC(=O)c3ccc(Br)o3)cc2)CC1	15.4%	1.3%	-12.8%	-1.5%	7.6%	12.7%
